From PubChem BioAssay (NCI)
This is part of a sample that, as a whole, favours compounds with a hit. Of some 83,000 tested, about 20% had one in any assay.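 Results are percent growth after 48 hours of single-concentration exposure. 100 means growth as in untreated cells, lower positive values show inhibition; negative values down to -100 show cell death.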 Values without a mark were called inactive. Active and inactive are the calls of the source. How the source made its calls: active means growth percent below 10; inactive means the rest.

Test system: MDA-MB-468 breast
Experiment: NCI-60 one-dose screen, 48 h (100 = growth as untreated, 0 = no growth, -100 = all killed)
Details: 10 µM unless noted

Row | SMILES | growth
1 | COc1ccc(-c2nsc3c2NC(=O)CC3c2cccc(F)c2)cc1 (stereo not given) | 19.7%
2 | C=C1CC[C@@H]2[C@@](C)(CCC[C@]2(C)C(=O)O)[C@@H]1CC[C@H](CO)CCO | 108%
3 | COc1ccc(NC2=C(Br)C(=O)C(C)=C(C)C2=O)cc1OC | -66.6% (active)
4 | S=C1NCc2cncnc2N1 | 99.7%
5 | C=C[C@]1(C)C=C2C(=O)[C@@]3(O)OC(=O)[C@@]4(CCCC(C)(C)[C@H]34)[C@@]2(O)CC1 | -84.4% (active)
6 | Cc1oc(-c2ccc(Cl)cc2Cl)cc1C(=O)Nc1nccs1 | 94.4%
7 | O=C1Nc2ccccc2/C1=C/c1cccn1C(=O)c1ccc(Cl)s1 | -16.5% (active)
8 | O=C(CCC(=O)c1nc2ncccc2[nH]1)NN1C(=O)CSC1c1ccc(Cl)cc1 (stereo not given) | 112%
9 | COc1cccc(COC(=O)Nc2ccccc2)c1OC | 93.3%
10 | O=C(Oc1ccc(Cl)cc1[N+](=O)[O-])Oc1ccc(Cl)cc1[N+](=O)[O-] | 114%
11 | O=S(=O)(O)c1cc(O)c2c(N=Nc3ccc(Nc4ccccc4)c4c(S(=O)(=O)O)cccc34)cc(S(=O)(=O)O)cc2c1 | 103%
12 | CCCCOc1nc2ccc(Cl)cc2cc1/C=C/C(=O)/C=C1/CC(c2cc3cc(Cl)ccc3nc2OCCCC)Nc2ccccc2N1 (stereo not given) | 103%
13 | Nc1c(C(=O)Nc2ccc(C(F)(F)F)cc2)sc2nc(-c3cnccn3)cc(-c3cccs3)c12 | 69.9%
14 | CC(CNc1nc(Nc2ccc(Cl)c(Cl)c2)nc(C(Cl)(Cl)Cl)n1)N(C)C (stereo not given) | -43.3% (active)
15 | FC(F)(F)c1ccc(-c2cnc(Cl)nc2NC2CCCCCC2)cc1 | -4.8% (active)
16 | Cn1c(NCCc2ccc(O)c(O)c2)nc2c1c(=O)n(Cc1ccc(Cl)c(Cl)c1)c(=O)n2C | 49.4%
17 | O=C(O)c1cccc2c1-c1ccccc1C2=O | 116%
18 | O=C(/C=C/c1ccccc1Cl)Nc1ncc(Cc2cc(Cl)ccc2Cl)s1 | 22.8%
19 | Oc1ccc(-c2nc3ccc4[nH]ncc4c3c3c2CCCC3)c(F)c1 | 18.2%
20 | CCCn1c(=O)[nH]c(N)c([C@H]2c3ccccc3Oc3[nH]c(=O)n(CCC)c(=O)c32)c1=O | 68.7%

Row | SMILES | growth
21 | O=C(c1ccccc1)N1N=C(c2ccc(-n3ccc(C(F)(F)F)n3)c(F)c2)CC1c1ccc[nH]1 (stereo not given) | 108%
22 | Cn1c(=O)c2[nH]c(SCC(=O)Nc3ccc(C(=O)/C=C/c4ccccc4Cl)cc3)nc2n(C)c1=O | 76.4%
23 | CCN(CC)c1cc(/C=C/c2ccc(OC)c(OC)c2)nc2cc(F)c(F)cc12 | -32.6% (active)
24 | Cc1cc2nc3ccc(N=Nc4ccc(N(C)C)cc4)cc3n(-c3ccccc3)c-2cc1=N | -89.4% (active)
25 | O=C1Nc2ccc(Br)cc2/C1=N/c1n[nH]c(=S)s1 | 103%
26 | CC(C)(C)OC(=O)Nc1ccc(-c2cccc(Oc3ccc4nnc(Cl)n4n3)c2)cc1 | 61.9%
27 | COc1cc(/C=N/Nc2ncnc3c2c(C)nn3-c2ccc(F)cc2)ccc1O | 92%
28 | O=C(Nc1ccc(Cl)cc1)Nc1nc2ccc([N+](=O)[O-])cc2s1 | -36.7% (active)
29 | COc1nc2ccccc2cc1-c1nc2c(cnn2-c2ccc(Br)cc2)c(=O)[nH]1 | 5.52% (active)
30 | COc1ccc(C(=O)/C=C/c2cc3c(c(OC)c2)OCC(=O)N3)cc1 | 42.3%
31 | CC(=O)C(/C=N/C(N)=O)=C(/C)O | 109%
32 | N#C/C(=C\c1cccc2c1OCO2)C(=O)Nc1sc2c(c1C#N)CCCC2 | 100%
33 | O=C(Nc1ccc(-n2ccc3c(NC(=O)c4ccccc4)nccc32)cc1)Nc1ccc(Cl)c(Cl)c1 | -90.1% (active)
34 | COc1cc(/C=N/n2cnc3oc(-c4ccccc4)cc3c2=N)cc(CN2CCN(C)CC2)c1O | 91.9%
35 | CCC(=O)Oc1ccc2ccccc2c1 | 96.8%
36 | O=C(NCCOCCOCCNc1cccc2c1C(=O)N(C1CCCNC1=O)C2=O)c1cc2c(o1)C(=O)c1ccccc1C2=O (stereo not given) | -36.6% (active)
37 | O=C(O)c1ccc2c(c1)C(=O)c1ccccc1C2=O | -2.97% (active)
38 | CC1(C)CCC(C)(C)NC(=S)N1 | 103%
39 | NC(CSC(c1ccccc1)(c1ccccc1)c1ccc(F)cc1)C(=O)O (stereo not given) | -41% (active)
40 | O=C(c1ccc(-c2ccccc2)cc1)c1ccc([N+](=O)[O-])cc1 | 108%
